Outcome and viability change, negative = cytotoxic data for 38 compounds are collected here from PubChem BioAssay (Tox21).

Inconclusive results are not listed. The source made the active and inactive calls. Calls follow the shape of the full dose curve.

The nature of the experiment: qHTS assay to identify small molecule agonists of the AP-1 signaling pathway - cell viability counter screen (AID 1159525). Also: nearly all actives have a fitted effect of over 55% in size. To be noted: ME-180 (cervical carcinoma) AP-1-bla cells viability, ATP luminescence, 5 h; series mostly up to 76.8 µM. The method, boiled down: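 Luminescent ATP readout (Cell Titer Glo, 30 min RT), normalised to DMSO and tetra n-octyl ammonium bromide controls. Cells were ME-180 AP-1-bla in 0.5% dialyzed FBS Opti-MEM, with a 5 h, 37 °C compound exposure.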
As for `CC(COc1ccc(C(C)(C)C)cc1)OS(=O)OCCCl` (stereo not drawn), the call was inactive.

With `Cc1ccc(Nc2nccc(N(C)c3ccc4c(C)n(C)nc4c3)n2)cc1S(N)(=O)=O`, the outcome was inactive.

Consider `CN(C)CCOC1=Cc2ccccc2Sc2ccc(Cl)cc21`, for which the result was inactive.

As to `CCOCCn1c(C2CCN(CCc3ccc(C(C)(C)C(=O)O)cc3)CC2)nc2ccccc21`, the compound was classed as inactive.

Turning to `CCCC(=O)O[C@]1(C(=O)COC(=O)CC)CC[C@H]2[C@@H]3CCC4=CC(=O)CC[C@]4(C)[C@H]3[C@@H](O)C[C@@]21C`, the viability change, negative = cytotoxic was -0.096% [at 15.8 µM] (inactive).

On to `Oc1ccc(Nc2ccccc2)cc1`, for which the call was inactive.

With `O=C(O)c1ccccc1NCCc1ccccc1`, the result was inactive.

For the compound `CCC(C)(C)C1CCC(O)CC1` (stereo not drawn), the compound was classed as inactive.

For `O=C(N[C@@H](c1ccccc1)[C@@H]1CCCCN1)c1cccc(C(F)(F)F)c1Cl`, the outcome was inactive.

As to `COC(=O)CC(=O)C(C)(C)C`, the result was inactive.

Regarding `CC(=O)[C@H]1CC[C@H]2[C@@H]3C[C@H](C)C4=CC(=O)CC[C@]4(C)[C@H]3[C@@H](O)C[C@]12C`, the compound was called inactive.

Take `Fc1ccccc1[C@@H](F)COC1CCC(Nc2ncnc3[nH]ncc23)CC1` (stereo partly drawn): the call was inactive.

Consider `COCc1c(C(C)C)nc(C(C)C)c(/C=C/[C@@H](O)C[C@@H](O)CC(=O)O)c1-c1ccc(F)cc1`, for which the compound was called inactive.

On to `CCNC(=O)N1CCN(CCCC(c2ccc(F)cc2)c2ccc(F)cc2)CC1`, for which the result was inactive.

In the case of `O=C(Nc1ccccc1)Nc1ccccc1`, the call was inactive.

`c1cc[c]([Bi]([c]2ccccc2)[c]2ccccc2)cc1`: the outcome was inactive.

As for `CCOC(=O)N1CCC(n2c(=O)[nH]c3cc(Cl)ccc32)CC1`, the result was inactive.

Regarding `CCn1cc(C(=O)O)c(=O)c2cc(F)c(N3CCNCC3)nc21`, the compound was called inactive.

As to `CC(=O)OCC(=O)[C@@]12OC(C)(C)O[C@@H]1C[C@H]1[C@@H]3C[C@H](F)C4=CC(=O)C=C[C@]4(C)[C@@]3(F)[C@@H](O)C[C@@]12C`, the outcome was inactive.

With `CN(C)C(=O)Nc1ccc(Oc2ccc(Cl)cc2)cc1`, the compound was classed as inactive.

Regarding `CC[C@H](NC(=O)c1cc(F)ccc1NS(=O)(=O)c1cccc2cccnc12)c1ccccc1`, the compound was classed as inactive.

Consider `Nc1ccc(Cl)cc1[N+](=O)[O-]`, for which the result was inactive.

In the case of `Brc1cc(-c2ccc(Br)c(Br)c2Br)cc(Br)c1Br`, the outcome was inactive.

Regarding `O=C(O)C(Cc1cc(I)c(O)c(I)c1)c1ccccc1` (stereo not drawn), the compound was called inactive.

Consider `CC(C)(C)C(=O)C(Oc1ccc(Cl)cc1)n1ccnc1` (stereo not drawn), for which the result was inactive.

As for `C=CCOC(=O)/C=C\C(=O)OCC=C`, the call was inactive.

Regarding `NC(=O)N(O)[C@@H]1C=C[C@H](Oc2cccc(Oc3ccc(F)cc3)c2)C1`, the call was inactive.

Regarding `CCC(C(=O)OCCN(CC)CC)c1ccccc1` (stereo not drawn), the compound was called inactive.

As for `COC(=O)c1cc(S(N)(=O)=O)ccc1OC`, the outcome was inactive.

`COc1ccc(CCC(=O)c2c(O)cc(O[C@@H]3O[C@H](CO)[C@@H](O)[C@H](O)[C@H]3O[C@@H]3O[C@@H](C)[C@H](O)[C@@H](O)[C@H]3O)cc2O)cc1O`: the outcome was inactive.

Consider `O=C(O)Cc1ccc(-c2ccccc2)cc1`, for which the call was inactive.

For the compound `CCCCN(CCCC)C(=S)SSC(=S)N(CCCC)CCCC`, the compound was classed as inactive.

Regarding `CC(CCO)CCc1ccccc1` (stereo not drawn), the compound was classed as inactive.

For `COC(=O)c1cc(Cl)ccc1NS(=O)(=O)C(F)(F)F`, the compound was called inactive.

Turning to `O=C(C(=O)c1ccccc1)c1ccccc1`, the outcome was inactive.

For `Cc1oncc1C(=O)Nc1ccc(C(F)(F)F)cc1`, the call was inactive.

Turning to `C[Si]1(C)O[Si](C)(C)O[Si](C)(C)O1`, the compound was classed as inactive.

In the case of `N#C/C(=C1\SCC(c2ccccc2Cl)S1)n1ccnc1` (stereo not drawn), the outcome was inactive.
